Test results from the supplement of paper PMC10849652.
Of roughly 8,800 targets only a part is listed; those with a hit were picked by preference. About 0.5% of all pairs of compound and target were hits.

Assays:
Experiment in all cases: log2 fold change, soluble protein after heating vs DMSO (PISA); higher = thermal stabilisation; K562 lysate, 10 uM; active = over 0.2 and 3.5 SD of the protein, either way, in both replicates (recomputed)
[1] = compound: C1=CC=C(C=C1)[C@H](COC2=CC3=C(C=C2)NC(=O)N3)NC(=O)C4=CC=CN(C4=O)CC5=CC(=C(C=C5)F)F
Outline: (§1)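 Log-two fold change in thermal stability relative to solvent controls is reported from duplicates. For each sample, crude K562 extract from dounce-homogenised pellets in PBS pH 7.4 with 1 mM MgCl2, at 1 mg/mL protein, was treated with 10 μM compound for 30 min. Aliquots heated for 3 min across 48°C-58°C were pooled, brought to 0.5% NP-40 at 4°C and cleared at 21,000xg for 90 min. The supernatant was quantified by TMTpro 16plex LC-MS/MS with channel sums equalised.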

[2] = compound: CC1=C(SC2=C1C(=N[C@H](C3=NN=C(N32)C)CC(=O)N)C4=CC=C(C=C4)Cl)C
Outline: as §1

[3] = compound: CC1=C2C(=CC=C1)N=C(N(C2=O)C3=CC=CC=C3C)CN4C=NC5=C(N=CN=C54)N
Outline: as §1

[4] = compound: Cc1sc2c(c1C)C(c1ccc(Cl)cc1)=N[C@@H](CC(=O)OC(C)(C)C)c1nnc(C)n1-2
Outline: as §1

[5] = compound: c1ccc([C@@H]2C[C@H]2NC2CCNCC2)cc1
Outline: as §1

Measured: log2 fold change

CSNK2A2 (UniProt P19784)
inactive: [1] -0.02 | [2] -0.033 | [3] -0.213 | [4] 0.038 | [5] 0.015

CKM (UniProt P06732)
UniProt P06732, sequence (P06732 whole entry, looked up): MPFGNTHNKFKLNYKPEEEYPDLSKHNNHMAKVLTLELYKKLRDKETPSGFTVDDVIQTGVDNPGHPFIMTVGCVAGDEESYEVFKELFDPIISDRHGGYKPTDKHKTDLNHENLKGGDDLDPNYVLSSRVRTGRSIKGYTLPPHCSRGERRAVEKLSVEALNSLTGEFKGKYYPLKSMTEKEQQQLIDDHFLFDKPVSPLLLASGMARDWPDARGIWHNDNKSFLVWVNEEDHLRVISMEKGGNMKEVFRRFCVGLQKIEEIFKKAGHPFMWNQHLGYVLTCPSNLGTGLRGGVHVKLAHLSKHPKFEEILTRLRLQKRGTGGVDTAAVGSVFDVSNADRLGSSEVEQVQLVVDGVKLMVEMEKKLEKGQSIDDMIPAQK
inactive: [1] 0.008 | [2] -0.027 | [3] -0.109 | [4] -0.169 | [5] 0

CKS1B (UniProt P61024)
UniProt P61024, sequence (P61024 whole entry, looked up): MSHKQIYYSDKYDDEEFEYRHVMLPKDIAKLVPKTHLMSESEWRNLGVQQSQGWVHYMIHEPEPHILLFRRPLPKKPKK
inactive: [1] 0.017 | [2] -0.074 | [3] -0.058 | [4] 0.108 | [5] 0.194

CYP24A1 (UniProt Q07973)
inactive: [1] 0.02 | [2] 0.142 | [3] 0.096 | [4] -0.136 | [5] -0.262

DNAJC3 (UniProt Q13217)
UniProt Q13217, sequence (Q13217 whole entry, looked up): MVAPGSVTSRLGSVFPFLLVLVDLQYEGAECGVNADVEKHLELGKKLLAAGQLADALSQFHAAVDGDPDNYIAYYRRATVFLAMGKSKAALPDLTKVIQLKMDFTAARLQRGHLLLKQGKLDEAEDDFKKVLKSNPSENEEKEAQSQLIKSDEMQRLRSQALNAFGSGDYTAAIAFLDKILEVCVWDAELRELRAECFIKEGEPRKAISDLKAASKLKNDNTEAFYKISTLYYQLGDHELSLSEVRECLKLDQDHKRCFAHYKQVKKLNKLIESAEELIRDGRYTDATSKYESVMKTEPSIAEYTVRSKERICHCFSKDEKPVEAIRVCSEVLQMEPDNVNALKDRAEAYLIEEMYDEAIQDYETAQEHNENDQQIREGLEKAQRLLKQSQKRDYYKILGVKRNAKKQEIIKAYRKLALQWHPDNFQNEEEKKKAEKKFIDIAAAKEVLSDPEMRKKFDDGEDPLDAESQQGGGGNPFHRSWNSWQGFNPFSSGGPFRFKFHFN
inactive: [1] 0.06 | [2] -0.073 | [3] -0.003 | [4] -0.01 | [5] 0.031

CLASP1 (UniProt Q7Z460)
inactive: [1] -0.019 | [2] 0.011 | [3] 0.022 | [4] -0.026 | [5] -0.007

CSNK1A1 isoform 3 (UniProt P48729)
inactive: [4] 0.021

COX7B (UniProt P24311)
UniProt P24311, sequence (P24311 whole entry, looked up): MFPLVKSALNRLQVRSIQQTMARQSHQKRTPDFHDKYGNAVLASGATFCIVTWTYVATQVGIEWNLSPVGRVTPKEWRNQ
inactive: [3] -0.031 | [4] -0.027 | [5] -0.075

CORO7 (UniProt P57737)
UniProt P57737, sequence (P57737 whole entry, looked up): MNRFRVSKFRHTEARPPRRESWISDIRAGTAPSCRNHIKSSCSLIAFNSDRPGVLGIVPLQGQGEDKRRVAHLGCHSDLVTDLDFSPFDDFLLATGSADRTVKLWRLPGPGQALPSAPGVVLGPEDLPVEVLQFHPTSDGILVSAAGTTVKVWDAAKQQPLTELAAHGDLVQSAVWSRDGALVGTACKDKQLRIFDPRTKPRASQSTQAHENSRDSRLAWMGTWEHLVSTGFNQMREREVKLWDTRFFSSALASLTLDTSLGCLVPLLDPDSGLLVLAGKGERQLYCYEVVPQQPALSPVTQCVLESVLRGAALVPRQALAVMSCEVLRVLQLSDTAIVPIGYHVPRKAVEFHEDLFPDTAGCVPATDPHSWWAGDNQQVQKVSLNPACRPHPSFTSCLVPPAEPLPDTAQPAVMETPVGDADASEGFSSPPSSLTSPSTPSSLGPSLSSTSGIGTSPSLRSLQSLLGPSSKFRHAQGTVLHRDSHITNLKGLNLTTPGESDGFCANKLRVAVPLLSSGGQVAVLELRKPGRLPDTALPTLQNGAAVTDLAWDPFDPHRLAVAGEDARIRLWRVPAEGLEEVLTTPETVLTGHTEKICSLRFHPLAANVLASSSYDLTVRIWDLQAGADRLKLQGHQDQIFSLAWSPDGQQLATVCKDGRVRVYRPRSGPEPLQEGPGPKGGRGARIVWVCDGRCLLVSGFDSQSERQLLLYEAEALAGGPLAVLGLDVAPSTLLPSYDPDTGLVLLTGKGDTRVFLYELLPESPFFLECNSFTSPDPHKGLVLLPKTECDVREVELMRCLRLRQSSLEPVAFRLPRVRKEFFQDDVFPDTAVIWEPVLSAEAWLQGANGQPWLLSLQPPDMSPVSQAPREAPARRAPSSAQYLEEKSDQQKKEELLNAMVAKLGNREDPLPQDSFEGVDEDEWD
inactive: [3] 0.18 | [4] 0.165 | [5] 0.164

CYP4V2 (UniProt Q6ZWL3)
inactive: [1] -0.119 | [2] 0.188 | [4] 0.035

CLIP1 isoform 2 (UniProt P30622)
inactive: [1] 0.11 | [2] -0.03 | [4] 0.009 | [5] -0.002

CLIP1, A0A3B3ITA2
inactive: [3] 0.035 | [5] -0.123

DHX32 (UniProt Q7L7V1)
inactive: [3] -0.086 | [5] -0.009

DNA2 (UniProt P51530)
inactive: [3] 0.047 | [4] 0.072 | [5] 0.026

DDR1 isoform 5 (UniProt Q08345)
UniProt Q08345, sequence (Q08345 whole entry, looked up): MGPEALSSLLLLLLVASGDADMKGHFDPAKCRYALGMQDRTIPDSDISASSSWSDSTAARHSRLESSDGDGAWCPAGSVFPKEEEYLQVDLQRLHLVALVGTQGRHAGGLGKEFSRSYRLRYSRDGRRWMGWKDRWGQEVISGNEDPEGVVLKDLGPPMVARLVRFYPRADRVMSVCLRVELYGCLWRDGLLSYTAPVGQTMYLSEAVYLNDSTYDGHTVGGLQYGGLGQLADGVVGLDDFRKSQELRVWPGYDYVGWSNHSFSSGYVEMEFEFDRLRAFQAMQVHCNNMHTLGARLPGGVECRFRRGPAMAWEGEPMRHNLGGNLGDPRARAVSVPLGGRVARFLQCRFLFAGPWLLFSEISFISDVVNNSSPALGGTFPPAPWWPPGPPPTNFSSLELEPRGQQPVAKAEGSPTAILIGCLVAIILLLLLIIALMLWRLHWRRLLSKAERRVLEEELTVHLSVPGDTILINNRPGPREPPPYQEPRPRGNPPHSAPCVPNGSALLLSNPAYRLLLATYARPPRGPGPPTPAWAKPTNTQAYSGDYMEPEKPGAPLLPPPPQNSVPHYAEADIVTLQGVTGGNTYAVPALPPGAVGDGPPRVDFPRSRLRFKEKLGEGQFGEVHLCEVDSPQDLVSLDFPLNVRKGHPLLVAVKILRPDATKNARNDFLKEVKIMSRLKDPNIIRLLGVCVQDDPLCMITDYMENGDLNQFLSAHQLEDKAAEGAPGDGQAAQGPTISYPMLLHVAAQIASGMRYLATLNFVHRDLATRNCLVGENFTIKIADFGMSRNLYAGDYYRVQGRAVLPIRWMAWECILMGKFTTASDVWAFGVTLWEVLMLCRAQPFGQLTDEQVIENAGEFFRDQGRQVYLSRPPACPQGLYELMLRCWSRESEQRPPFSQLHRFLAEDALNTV
inactive: [1] -0.1 | [2] 0.057 | [4] -0.09 | [5] 0.135

DLGAP5 isoform 3 (UniProt Q15398)
inactive: [1] -0.167 | [2] 0.031 | [4] -0.036 | [5] 0.021

DDAH1 (UniProt O94760)
UniProt O94760, sequence (O94760 whole entry, looked up): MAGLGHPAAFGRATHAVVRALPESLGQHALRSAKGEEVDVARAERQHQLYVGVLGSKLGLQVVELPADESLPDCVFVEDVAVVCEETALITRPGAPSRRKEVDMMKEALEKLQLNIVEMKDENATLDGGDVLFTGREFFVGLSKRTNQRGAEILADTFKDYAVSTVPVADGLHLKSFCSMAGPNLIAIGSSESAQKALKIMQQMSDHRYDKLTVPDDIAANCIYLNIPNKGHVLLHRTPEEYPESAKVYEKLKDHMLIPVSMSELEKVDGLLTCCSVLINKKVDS
inactive: [3] 0.005 | [4] 0.15 | [5] -0.072

CNTN4 (UniProt Q8IWV2)
inactive: [1] 0.046 | [2] 0.073 | [3] 0.105 | [5] -0.319

CLASP1 isoform 4 (UniProt Q7Z460)
inactive: [3] 0.056

DONSON (UniProt Q9NYP3)
inactive: [1] -0.043 | [2] 0.068 | [4] 0.013 | [5] -0.243

CNNM2 (UniProt Q9H8M5)
inactive: [3] 0.041 | [4] 0.034 | [5] 0.014

CLASP2 (UniProt O75122)
inactive: [1] 0.16 | [2] -0.248 | [3] -0.105 | [5] 0.002

CRLS1 (UniProt Q9UJA2)
UniProt Q9UJA2, sequence (Q9UJA2 whole entry, looked up): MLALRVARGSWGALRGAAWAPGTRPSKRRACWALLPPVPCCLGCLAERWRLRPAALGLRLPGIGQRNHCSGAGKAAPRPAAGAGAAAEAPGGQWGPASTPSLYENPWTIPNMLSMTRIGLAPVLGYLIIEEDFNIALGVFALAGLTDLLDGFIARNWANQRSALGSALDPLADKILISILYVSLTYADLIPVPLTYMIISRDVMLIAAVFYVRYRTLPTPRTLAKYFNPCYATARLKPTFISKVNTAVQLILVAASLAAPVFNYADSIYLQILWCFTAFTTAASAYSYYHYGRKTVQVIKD
inactive: [1] -0.349 | [2] 0.044 | [5] 0.065

DHRS13 (UniProt Q6UX07)
UniProt Q6UX07, sequence (Q6UX07 whole entry, looked up): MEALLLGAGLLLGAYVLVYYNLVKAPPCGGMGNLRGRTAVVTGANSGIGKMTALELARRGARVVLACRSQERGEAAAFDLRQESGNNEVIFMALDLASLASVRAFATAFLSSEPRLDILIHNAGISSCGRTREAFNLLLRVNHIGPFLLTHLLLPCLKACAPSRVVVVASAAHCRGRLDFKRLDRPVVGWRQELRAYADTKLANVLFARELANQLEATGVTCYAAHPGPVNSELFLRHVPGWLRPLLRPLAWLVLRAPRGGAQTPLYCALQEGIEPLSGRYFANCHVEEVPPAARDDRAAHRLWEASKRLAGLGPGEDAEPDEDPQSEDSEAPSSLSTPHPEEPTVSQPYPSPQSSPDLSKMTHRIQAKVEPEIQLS
inactive: [1] -0.13 | [2] 0.059 | [4] -0.099

DALRD3 (UniProt Q5D0E6)
inactive: [3] 0.193 | [5] 0.137

CHMP4A (UniProt H0YIN6)
inactive: [1] 0.032 | [2] 0.166 | [4] -0.222 | [5] -0.12

CSRP2 (UniProt Q16527)
inactive: [1] -0.031 | [2] -0.018 | [5] 0.003

DNM2 isoform 4 (UniProt P50570)
inactive: [4] 0.025 | [5] -0.043

CYP2S1 isoform 2 (UniProt Q96SQ9)
inactive: [3] 0.033 | [4] -0.123

DESI2 (UniProt Q9BSY9)
inactive: [3] -0.142 | [5] -0.038

COL12A1 (UniProt Q99715)
inactive: [3] 0.08 | [4] -0.078

CNK3/IPCEF1 isoform 2 (UniProt G9CGD6)
UniProt G9CGD6, sequence (G9CGD6 whole entry, looked up): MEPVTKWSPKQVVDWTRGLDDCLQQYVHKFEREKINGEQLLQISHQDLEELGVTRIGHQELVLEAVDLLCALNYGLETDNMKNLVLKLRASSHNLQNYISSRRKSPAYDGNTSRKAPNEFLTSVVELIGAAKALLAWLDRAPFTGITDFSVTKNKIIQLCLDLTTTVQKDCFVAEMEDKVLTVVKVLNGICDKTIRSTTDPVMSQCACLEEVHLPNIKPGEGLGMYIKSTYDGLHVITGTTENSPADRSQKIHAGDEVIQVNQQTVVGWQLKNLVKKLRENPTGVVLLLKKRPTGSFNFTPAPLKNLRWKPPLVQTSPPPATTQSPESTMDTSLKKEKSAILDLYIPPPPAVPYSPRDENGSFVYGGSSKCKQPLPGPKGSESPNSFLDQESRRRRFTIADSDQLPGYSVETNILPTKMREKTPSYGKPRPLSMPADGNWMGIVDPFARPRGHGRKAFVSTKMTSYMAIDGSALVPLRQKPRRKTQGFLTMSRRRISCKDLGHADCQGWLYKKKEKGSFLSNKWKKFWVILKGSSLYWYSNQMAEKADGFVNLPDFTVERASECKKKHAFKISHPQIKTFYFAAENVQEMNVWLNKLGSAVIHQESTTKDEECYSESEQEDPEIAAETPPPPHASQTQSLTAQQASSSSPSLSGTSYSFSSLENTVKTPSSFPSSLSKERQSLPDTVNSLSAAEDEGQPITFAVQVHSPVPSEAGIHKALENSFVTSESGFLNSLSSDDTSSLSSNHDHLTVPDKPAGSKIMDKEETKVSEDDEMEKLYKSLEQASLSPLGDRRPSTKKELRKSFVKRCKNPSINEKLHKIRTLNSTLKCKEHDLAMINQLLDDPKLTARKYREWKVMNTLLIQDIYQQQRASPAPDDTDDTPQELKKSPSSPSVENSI
inactive: [3] -0.032 | [4] 0 | [5] -0.817

CUX1 isoform 2 (UniProt Q13948)
inactive: [3] 0.03 | [4] 0.075 | [5] 0.193

CHFR (UniProt Q96EP1)
inactive: [3] 0.027 | [4] -0.056

CSDE1 isoform 3 (UniProt O75534)
inactive: [1] -0.18 | [2] -0.098 | [5] 0.043

COL6A3 (UniProt P12111)
inactive: [1] -0.008 | [2] -0.04 | [4] -0.079 | [5] 0.13

DCTN1 isoform 4 (UniProt Q14203)
inactive: [3] 0.013 | [4] -0.13 | [5] -0.452

DNAJC24 (UniProt Q6P3W2)
UniProt Q6P3W2, sequence (Q6P3W2 whole entry, looked up): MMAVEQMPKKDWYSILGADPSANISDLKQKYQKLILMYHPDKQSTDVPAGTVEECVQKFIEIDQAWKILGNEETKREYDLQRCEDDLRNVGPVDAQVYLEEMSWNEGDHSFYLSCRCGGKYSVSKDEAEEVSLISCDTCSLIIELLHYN
inactive: [3] 0.007 | [4] 0.024 | [5] 0.055

CPLX1 (UniProt O14810)
inactive: [3] -0.08 | [4] -0.239

DAPK1 isoform 3 (UniProt P53355)
inactive: [3] 0.035 | [4] 0.013 | [5] 0.039
